Mtb betalactam – beta-lactam sensitization of Mtb H37Rv; M. tuberculosis H37Rv growth with meropenem, percent inhibition; inhibition, % at 25 µM; 330,000 tested, 0.27% active; AID 434955; call rule not given here;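 note: growth measured after seven days incubation then overnight dye step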
UGM FP inh – blocks M. tuberculosis UGM enzyme. purified UGM, fluorescence polarization probe displacement. AID 504406. inhibition, % at 10 µM. P9WIQ1. 320,000 tested, 0.06% active; in the data active = inhibition above about 10%, passing the limit was not always enough; inconclusive = no clear call, values can overlap the other calls
Mtb hypoxia inh – inhibitors of hypoxia-regulated fluorescent reporter in Mycobacterium tuberculosis; M. tuberculosis hypoxia-regulated fluorescent reporter, fluorescence; 300,000 tested, 0.1% active; fluorescence inhibition, % (concentration not given with the values); AID 1159583; in the data active = fluorescence inhibition mostly above about 23%, no sharp cut-off; inactive = mostly below about 17%
RecA splice inh – blocks M. tuberculosis RecA intein splicing | inhibition, % (concentration not given with the values) | P9WHJ3 | cell-free RecA intein splicing, fluorescence | 290,000 tested, 0.75% active; in the data active = inhibition above about 30%; inconclusive = no clear call, values can overlap the other calls
Rv3671c protease – inhibitors of M. tuberculosis serine protease Rv3671c; P9WHR9; inhibition, % at 5.96 µM; 320,000 tested, 0.048% active; in the data active = inhibition above about 38%;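 note: extracellular domain of Rv3671c used as enzyme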
Target sequence (P9WHR9 whole entry, looked up, the tested form may be a part): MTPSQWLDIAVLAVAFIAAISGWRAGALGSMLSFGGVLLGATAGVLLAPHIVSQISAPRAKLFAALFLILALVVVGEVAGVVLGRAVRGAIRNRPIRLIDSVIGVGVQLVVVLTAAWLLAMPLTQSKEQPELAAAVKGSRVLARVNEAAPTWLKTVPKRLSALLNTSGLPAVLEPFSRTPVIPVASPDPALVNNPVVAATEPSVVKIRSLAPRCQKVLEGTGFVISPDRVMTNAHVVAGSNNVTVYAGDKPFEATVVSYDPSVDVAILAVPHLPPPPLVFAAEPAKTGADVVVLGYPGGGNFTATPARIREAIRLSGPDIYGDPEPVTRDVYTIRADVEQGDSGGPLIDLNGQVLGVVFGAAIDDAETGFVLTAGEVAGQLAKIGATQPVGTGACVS
Of the large screens only hits and unclear results are named; the others gave an inactive call; ! = repeats disagree. The list is not random: actives were taken first. Their share in the collection is about 0.77%.

O=C(COC(=O)C1CC2CCCC(C1)C2=O)Nc1ccc(F)c(Cl)c1 (configuration not stated)	Mtb hypoxia inh 22 (no result: RecA splice inh)
N#Cc1ccc(OCC(=O)N2CCN(S(=O)(=O)c3ccc(Cl)s3)CC2)cc1	Mtb hypoxia inh 27 (no result: RecA splice inh)
CCOCCCn1c(=NC(=O)c2cccs2)c(C#N)cc2c(=O)n3ccccc3nc21	UGM FP inh 16
COc1ccc(C2C=CCN(C(=O)C(Cc3ccccc3)NC(=O)OCC3c4ccccc4-c4ccccc43)CC(=O)N2Cc2ccc(F)cc2)cc1 (configuration not stated)	none (no result: Mtb betalactam, UGM FP inh, RecA splice inh, Rv3671c protease)
COc1ccc(CN(C(CO)CC(C)C)S(=O)(=O)N(Cc2ccccc2)C(CO)CC(C)C)cc1 (configuration not stated)	none (no result: Mtb betalactam, UGM FP inh, RecA splice inh, Rv3671c protease)
O=C(CCl)Nc1cn(-c2ccccc2)nc1-c1ccccc1	RecA splice inh 40 (not shown: Mtb hypoxia inh)
COc1ccc(C2C=CCN(C(=O)c3ccc(C)cc3)C(C)C(=O)N2Cc2ccc(F)cc2)cc1 (configuration not stated)	none (no result: Mtb betalactam, UGM FP inh, RecA splice inh, Rv3671c protease)
CC(c1ccc(O)cc1)(c1ccc(O)cc1)c1ccc(CCBr)cc1	RecA splice inh 31 (no result: Mtb hypoxia inh)
C#CCOCCOCCOCCNc1nc(N2CCN(C(=O)CCCCCCCCCCNC(=O)C(CCSC)n3cc(CCO)nn3)CC2)nc(N2CCN(C(=O)CCCCCCCCCCNC(=O)C(CCSC)n3cc(CCO)nn3)CC2)n1 (configuration not stated)	none (no result: Mtb betalactam, UGM FP inh, RecA splice inh, Rv3671c protease)
Cc1nn(C)c(C)c1C1C(C#N)=C(N)Oc2n[nH]c(C)c21 (configuration not stated)	RecA splice inh 43
CN(CCC=C1c2ccccc2CSc2ccccc21)CCCO	none (no result: Mtb betalactam, UGM FP inh, RecA splice inh, Rv3671c protease)
CCC(CO)NC(=O)C1C=C2c3cccc4c3c(cn4C)CC2N(C)C1 (configuration not stated)	none (no result: Mtb betalactam, UGM FP inh, RecA splice inh, Rv3671c protease)
CC1CN(C(C)CO)C(=O)c2cccc(NC(=O)C3CCCCC3)c2OC1CN(C)S(C)(=O)=O (configuration not stated)	none (no result: Mtb betalactam, UGM FP inh, RecA splice inh, Rv3671c protease)
O=C(CN1C(=O)S/C(=C/C=C/c2ccccc2)C1=O)Nc1ccc(C(=O)O)cc1	none
COc1cc(C(c2c(C)[nH]n(-c3ccccc3)c2=O)c2c(C)[nH]n(-c3ccccc3)c2=O)cc(OC)c1OC	RecA splice inh 98
Cc1c(C(=O)N2CC3(CC(c4cccc(NC(=O)C5CCC(=O)N5)c4)=NO3)CC2C(N)=O)cc([N+](=O)[O-])cc1[N+](=O)[O-] (configuration not stated)	none (no result: Mtb betalactam, UGM FP inh, RecA splice inh, Rv3671c protease)
CCN(CC)c1ccc2c(-c3ccc(S(=O)(=O)O)cc3S(=O)(=O)[O-])c3ccc(=[N+](CC)CC)cc-3oc2c1	UGM FP inh 93, Mtb hypoxia inh 39, Rv3671c protease active
CCOC(=O)c1nnc(-c2ccccc2)nc1Oc1ccccc1Cl	RecA splice inh 45 (no result: Mtb hypoxia inh)
CC(=O)C1CCC2C3C=CC4=CC(=O)CC[C@@]4(C)C3CC[C@]12C (some centres not stated)	none (no result: Mtb betalactam, UGM FP inh, RecA splice inh, Rv3671c protease)
CCC1=C(OC(=O)N(CC)CC)N2C(=O)OC(=NCC(=O)OC)[C@]2(Cc2ccccc2)C2C1=CCC1C(=O)N(CC(=O)OC)C(=O)C12 (some centres not stated)	none (no result: Mtb betalactam, UGM FP inh, RecA splice inh, Rv3671c protease)
CCOc1ccc2noc3c2c1C(=O)c1ccccc1-3	UGM FP inh 21 (no result: Mtb hypoxia inh)
CC1OC(OC2C(Oc3cc(O)c4c(c3)OC(c3ccc(O)cc3)CC4=O)OC(CO)C(O)C2O)C(O)C(O)C1O (configuration not stated)	Mtb hypoxia inh 85! (no result: Mtb betalactam, UGM FP inh, RecA splice inh, Rv3671c protease)
O=C1CCC=CCC(CC(=O)N(CCO)Cc2ccccc2)C(=O)NC(Cc2ccccc2)CO1 (configuration not stated)	none (no result: Mtb betalactam, UGM FP inh, RecA splice inh, Rv3671c protease)
Cc1[nH][nH]c(=O)c1C(c1ccc(O)c([N+](=O)[O-])c1)c1c(C)[nH][nH]c1=O	none (not shown: Mtb hypoxia inh)
O=C(CCN1C(=O)/C(=C\c2ccccc2F)SC1=S)Nc1ccc(C(=O)O)c(O)c1	RecA splice inh 32 (no result: Mtb hypoxia inh)
CC(C)[C@H]1C(=O)N2CCC[C@H]2[C@]2(O)O[C@](NC(=O)[C@@H]3C=C4c5cccc6[nH]cc(c56)C[C@H]4N(C)C3)(C(C)C)C(=O)N12	RecA splice inh 35 (no result: Mtb hypoxia inh)
COc1ccc(/C=C2\CCCc3c2nc2ccccc2c3C(=O)O)cc1OC	UGM FP inh 48 (no result: Mtb hypoxia inh)
CCOC(=O)C1C2COc3ccccc3C2N2C(=O)N(c3cccc(C)c3)C(=O)[C@]12C (some centres not stated)	none (no result: Mtb betalactam, UGM FP inh, RecA splice inh, Rv3671c protease)
COc1ccc(OCC(=O)N2CCN(S(=O)(=O)c3ccc(Cl)s3)CC2)cc1	none (no result: RecA splice inh)
CN1/C(=C\C=C(C#N)C#N)C(C)(C)c2ccccc21	UGM FP inh 72
O=C1CCN(N=Nc2cccc(Cl)c2)N1	RecA splice inh 40 (no result: Mtb hypoxia inh)
Nc1[nH][nH]c(=O)c1N=Nc1cccc(Cl)c1	none
C=CC1c2cc(C)ccc2N(S(=O)(=O)c2ccc(C)cc2)C(c2ccccc2)C1(C#N)C#N (configuration not stated)	none (no result: Mtb betalactam, UGM FP inh, RecA splice inh, Rv3671c protease)
Cc1[nH]n(-c2ccccc2)c(=O)c1C(=O)c1ccc([N+](=O)[O-])cc1	none
CCCS(=O)(=O)c1nnnn1-c1cccc(OC)c1	RecA splice inh 91
CC(CO)NC(=O)c1ccc2c3n(nc2c1)-c1ccc(Cl)cc1CO3 (configuration not stated)	none (no result: Mtb betalactam, UGM FP inh, RecA splice inh, Rv3671c protease)
COC(=O)c1ccc2c(c1O)C(=O)c1ccccc1C2=O	RecA splice inh 44
CCOc1ccc(/C=C2\CCCc3c2nc2ccccc2c3C(=O)O)cc1OC	UGM FP inh 70 (no result: Mtb hypoxia inh)
CC(=O)C(=Nc1ccc(Cl)cc1Cl)NNc1cccc(Cl)c1	RecA splice inh 34 (no result: Mtb hypoxia inh)
Cc1ccc(C2C(C#N)=C(N)Oc3n[nH]c(-c4ccccc4)c32)o1 (configuration not stated)	RecA splice inh 88 (no result: Mtb hypoxia inh)
CC(C=NNC(=O)c1ccncc1)=Cc1ccc(C(C)C)cc1	none (no result: Mtb betalactam, UGM FP inh, RecA splice inh, Rv3671c protease)
CCC(=O)N(C1=C(NC(C)C)C(=O)c2ccccc2C1=O)C(C)C	none
O=C(NC1CCCCC1)c1cccc2c1C(=O)c1ccc(N3CCC(Cc4ccccc4)CC3)cc1S2(=O)=O	UGM FP inh 19 (no result: RecA splice inh)
CCCOc1ccccc1OCC(=O)N1CCN(S(=O)(=O)c2ccc(Cl)cc2)CC1	Mtb hypoxia inh 32 (no result: RecA splice inh)
O=C(C1=C(c2ccccc2)C(=O)c2ccccc2C1=O)c1ccccc1	RecA splice inh 36 (no result: Mtb betalactam, UGM FP inh, Rv3671c protease)
Cc1ccccc1N(Cc1cc(=O)[nH]c2ccccc12)C(=O)CCl	Mtb betalactam inconclusive, RecA splice inh 48 (no result: Mtb hypoxia inh)
NC(=O)CCCn1c(C(=O)c2ccc(Cl)cc2)c2ccc([N+](=O)[O-])cc2[n+]1[O-]	Mtb hypoxia inh 40
CC(=O)c1cccc(NC(=O)c2ccc([N+](=O)[O-])o2)c1	none
O=C(CCl)Nc1ccc(N2CCCCCC2)cc1	RecA splice inh 48
Cc1[nH]nc2c1C(c1cc(Br)cs1)C(C#N)=C(N)O2 (configuration not stated)	RecA splice inh 53
O=C(Nc1ccccc1)C1=CC(c2ccc(C(F)(F)F)cc2)CC(OCc2ccc(CO)cc2)O1 (configuration not stated)	none (no result: Mtb betalactam, UGM FP inh, RecA splice inh, Rv3671c protease)
CN(C)CCn1nnnc1SCC1=C(C(=O)O)N2C(=O)C(NC(=O)Cc3csc(N)n3)C2SC1 (configuration not stated)	none (no result: Mtb betalactam, UGM FP inh, RecA splice inh, Rv3671c protease)
Cc1cccn2c(=O)c3cc(C#N)c(=NC(=O)c4cccs4)n(CCCOC(C)C)c3nc12	none
O=C(NNC(=O)c1ccc([N+](=O)[O-])o1)c1ccccc1	RecA splice inh 39 (no result: Mtb hypoxia inh)
C=C1CSc2nc(=O)c3c4c(sc3n21)CCC4	Mtb hypoxia inh 43 (no result: RecA splice inh)
O=C(N=c1ccn(-c2nc3ccccc3nc2NS(=O)(=O)c2ccc(Cl)cc2)cc1)c1ccccc1Cl	UGM FP inh 34
Cn1c(NC(=O)C=Cc2ccccc2)cc(=O)n(C)c1=O	none (no result: Mtb betalactam, UGM FP inh, RecA splice inh, Rv3671c protease)
Cc1n[nH]c(C)c1CCN(C)C(=O)C1CCC(=O)N(CC2CCCCC2)C1 (configuration not stated)	Mtb betalactam inconclusive (no result: RecA splice inh)
